Shown are actives, neighbours in structure and some others; about 2.9% of the full set was active somewhere.
N-glyco inh – increase of ERlucT glycosylation luciferase signal, primary screen, N-linked glycosylation inhibitor project, D54 ERlucT cells, luminescence, set 2; D54 ERlucT glycosylation luciferase reporter, 24 h; percent of 100 nM tunicamycin response; reporter increase, % at 12.5 µM; 360,000 compounds, 0.23% hits;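 active = mean luciferase reporter signal, scaled so untreated is 0 and the glycosylation-blocking control 100, at or above a set limit in every replicate; inconclusive = mean reaches the limit but not every replicate does; inactive = mean below the limit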;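 note: luciferase carries N-glycosylation sites so blocking glycosylation raises the light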
MITF act – activators of MITF-driven TRPM1 promoter reporter, primary screen, cell-based, SK-MEL-5, luciferase, single point; SK-MEL-5 TRPM1-promoter luciferase, 24 h; % of positive control, neutral wells = 0; activation, % at 12.5 µM; 300,000 compounds, 0.75% hits; AID 588334, 2011;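 active = mean activation of at least 80% with every replicate also reaching 80%; inconclusive = mean reaches 80% but some replicate falls short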
esBAF inh – Bmi1 luciferase reporter increase in mESCs, primary screen, esBAF inhibitor project, mouse ES cells, Bmi1 luciferase knock-in, single point. 24 h; 100% = twice the neutral-well signal. reporter increase, % at 12.5 µM. 350,000 compounds, 2% hits. AID 602393, 2012; in the data active = activation above about 40%; inconclusive = no clear call, values can overlap the other calls;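 note: a rise in the Bmi1 reporter signal indicates esBAF inhibition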
PvdQ inh – P. aeruginosa PvdQ acylase inhibitors, primary screen, biochemical, fluorescence, plate reader and imaging, single point. PvdQ acylase [Pseudomonas aeruginosa LESB58]. AID 488965, 2010. 340,000 compounds, 0.063% hits. inhibition, % at 10 µM. purified PvdQ acylase; in the data active = inhibition above about 30%, passing the limit was not always enough; inconclusive = no clear call, values can overlap the other calls
Wnt act – Wnt/beta-catenin pathway activators, primary screen, cell-based, plate reader, single point. 300,000 compounds, 1.2% hits. Wnt/beta-catenin reporter cell assay, activator. activation, % at 9.35 µM; in the data active = activation above about 30%, passing the limit was not always enough; inconclusive = no clear call, values can overlap the other calls
Vif imaging – HIV Vif self-association inhibitors, primary screen, imaging, HEK293T, single point | HEK293T cells, Vif self-association by quenched fluorescence, 24 h | inhibition, % at 7.49 µM | 340,000 compounds, 0.35% hits; in the data active = inhibition above about 50%, passing the limit was not always enough; inconclusive = no clear call, values can overlap the other calls; inactive = below about 31%
Each line names hits and unclear results; the compound was inactive in the other large screens.

O=C(Nc1ccccc1)OCCOc1cccc(Br)c1	none (no result: MITF act)
Nc1c(C(=O)c2ccc(Br)s2)oc2ccccc12	esBAF inh 74.1, Wnt act 35.3
c1ccc(-c2cn3nc(-c4ccccc4)c(-c4ccccc4)nc3n2)cc1	Vif imaging 157 (no result: MITF act)
O=C(Nc1ccccc1OC(F)F)c1cc2c(s1)CCC2	esBAF inh 44 (no result: Wnt act)
O=C(NNC(=O)c1cc2ccccc2o1)c1ccc(F)cc1	none
CC1CCN(C(=O)c2ccc(-c3ccccc3Cl)o2)CC1	MITF act 110, esBAF inh inconclusive, Wnt act 44
C[C@@H]1CCCCO[C@@H](CN(C)C(=O)Nc2ccccc2)[C@H](C)CN([C@H](C)CO)C(=O)c2cc(NC(=O)c3ccccc3)ccc2O1	none (no result: N-glyco inh, MITF act, PvdQ inh, Wnt act, Vif imaging)
CO[C@@H]1CN(C)C(=O)c2ccc(NC(C)=O)cc2OC[C@H](C)N(Cc2ccccn2)C[C@H]1C	none (no result: N-glyco inh, MITF act, PvdQ inh, Wnt act, Vif imaging)
CSc1nsc(N/N=C/c2ccc3c(c2)OCO3)c1C#N	MITF act 92 (no result: esBAF inh)
COc1cccc(Nc2nc(-c3ccc(O)cc3)cs2)c1	MITF act 90.3 (no result: Wnt act)
C[C@@H]1CN([C@H](C)CO)C(=O)CCCn2nncc2CO[C@@H]1CN(C)C(=O)Nc1cccc(C(F)(F)F)c1	none (no result: N-glyco inh, MITF act, PvdQ inh, Wnt act, Vif imaging)
Nc1c(C(=O)NCc2ccco2)nnn1-c1ccccc1	esBAF inh 50
COc1ccc(OC)c(Nc2ncnc3sccc23)c1	none
O=C(c1ccco1)N1CCN(c2ccc(Cl)c(Cl)c2)CC1	esBAF inh 44
C[C@@H]1CN([C@@H](C)CO)C(=O)Cc2cc(NC(=O)Nc3ccc(F)cc3)ccc2O[C@@H]1CN(C)C(=O)Nc1ccc2c(c1)OCO2	none (no result: N-glyco inh, MITF act, PvdQ inh, Wnt act, Vif imaging)
Cc1ccc(C(=O)COC(=O)c2cccc([N+](=O)[O-])c2)s1	esBAF inh 46
CC(=O)c1ccc(NC(=O)Nc2ccc3c(c2)nc(C)n3C)cc1	MITF act 85 (no result: esBAF inh)
COc1ccc(OC)c2sc(NC(=O)C3=COCCO3)nc12	none
C[C@@H]1CN([C@@H](C)CO)C(=O)Cc2cc(NC(=O)CCC(F)(F)F)ccc2O[C@@H]1CN(C)Cc1ccccc1	none (no result: N-glyco inh, MITF act, PvdQ inh, Wnt act, Vif imaging)
COc1ccc(-c2csc(N)n2)cc1	none (no result: esBAF inh, Wnt act)
Cc1ccc(C(=O)c2oc3ccccc3c2N)cc1	esBAF inh 87.6 (no result: Wnt act)
Oc1ccc(-c2cccc(-c3ccc(O)cc3)n2)cc1	esBAF inh 48 (no result: MITF act)
CCN1CCN(C(=O)c2ccc(-c3nc4ccccc4s3)s2)CC1	Wnt act 49.2
Cc1ccc(OCCNC(=O)C2CC(=O)N(Cc3ccccc3)C2)cc1 (stereo not drawn)	none
Cc1noc(C)c1C(=O)Nc1nc2ccc(F)cc2s1	esBAF inh 52, Wnt act 59
O=C(CCCOc1ccc(Cl)cc1)Nc1cccc(C(=O)O)c1	Wnt act 56.3
CN(C)c1ccnc(Oc2ccc(C(C)(C)C)cc2)c1C#N	esBAF inh 52 (no result: Wnt act)
CO[C@H]1CN(C)C(=O)c2cc(C#N)ccc2OCC[C@@H]2CC[C@H](OC)[C@@H](CN(C)C(=O)[C@H]1C)O2	none (no result: N-glyco inh, MITF act, PvdQ inh, Wnt act, Vif imaging)
O=C(C[C@H]1CC[C@@H]2[C@H](COC[C@H](O)CN2C(=O)Nc2ccccc2)O1)NC1Cc2ccccc2C1	none (no result: N-glyco inh, MITF act, PvdQ inh, Wnt act, Vif imaging)
O=C(c1ccco1)N1CCCC(Nc2ccc3c(c2)OCCO3)C1 (stereo not drawn)	esBAF inh 43
CC(=Nc1cccc(O)c1)c1sc2ccccc2c1O	esBAF inh 82
CCCNC(=O)N1[C@H](CNC(=O)CC)[C@H](c2ccc(C3=CCCC3)cc2)[C@@H]1CO	none (no result: N-glyco inh, MITF act, PvdQ inh, Wnt act, Vif imaging)
CN(C)C(=O)C[C@@H]1CC[C@H]2[C@@H](COC[C@@H](O)CN2CC2CCCCC2)O1	none (no result: N-glyco inh, MITF act, PvdQ inh, Wnt act, Vif imaging)
CNS(=O)(=O)c1ccc(NC(=O)c2csc(C)c2)cc1	none (no result: esBAF inh)
CCS(=O)(=O)Nc1ccc2c(c1)C(=O)N(C)C[C@H](OC)[C@@H](C)CN(Cc1ccccn1)[C@H](C)CO2	none (no result: N-glyco inh, MITF act, PvdQ inh, Wnt act, Vif imaging)
O=C(C1CCCC1)N1C[C@H]2[C@@H](c3ccccc31)[C@@H](CO)N2C(=O)Cc1ccccn1	none (no result: N-glyco inh, MITF act, PvdQ inh, Wnt act, Vif imaging)
Cc1ccc(-c2csc(CC(N)=O)n2)cc1	none
CC1=Nc2ccccc2/C1=C\c1sc(Nc2ccc(C)cc2)nc1O	none (no result: esBAF inh)
COc1ccc(Cc2nc3ccc(C(=O)NCC(C)(C)OC)cc3o2)cc1	MITF act 104, esBAF inh 76
CC(=O)N(C)c1ccc(N=Nc2c(C)[nH]n(-c3ccccc3)c2=O)cc1	none (no result: MITF act)
CCN(CC)C(=O)c1cc(-c2ccc3c(c2)OCO3)on1	MITF act 103 (no result: Vif imaging)
COc1ccc(Sc2cnn(-c3ccccc3)c(=O)c2Cl)cc1	Vif imaging 51 (no result: Wnt act)
COc1ccc(-c2cc(C(=O)Nc3ccc(OC)c(OC)c3)no2)cc1	none
Cc1noc(C)c1COC(=O)c1ccc(-c2nc3ccccc3s2)s1	esBAF inh 65.3 (no result: Wnt act, Vif imaging)
O=C(c1cc2ccccc2oc1=O)N1CCN(c2ncccn2)CC1	esBAF inh 70 (no result: MITF act, Wnt act)
C[C@@H]1CN([C@@H](C)CO)C(=O)c2cccc(NC(=O)C3CC3)c2O[C@@H]1CN(C)C(=O)NC1CCCCC1	none (no result: N-glyco inh, MITF act, PvdQ inh, Wnt act, Vif imaging)
Cc1csc(NC(=O)c2ccc(Br)s2)n1	esBAF inh 57
COc1ccc2c(c1)[C@H]1[C@H](CO2)[C@H](c2ccccc2)[C@]2(C)C(=O)Nc3cc(Cl)ccc3C(=O)N12	N-glyco inh 64 (no result: Wnt act)
Cc1ccc(-c2nnc(SCC(=O)Nc3ccccc3F)o2)cc1	none
CN1C(=O)c2cc(NC(=O)c3cccc(F)c3)ccc2OC[C@H]2O[C@@H](CC(=O)N3CCc4ccccc4C3)CC[C@H]21	none (no result: N-glyco inh, MITF act, PvdQ inh, Wnt act, Vif imaging)
O=C(Nc1ccc(Cl)cc1)N[C@@H]1CC[C@H](CCn2cc(-c3ccccc3F)nn2)O[C@@H]1CO	none (no result: N-glyco inh, MITF act, PvdQ inh, Wnt act, Vif imaging)
COc1ccccc1N=c1sc2ccccc2n1C	none
COC(=O)c1cc(OC)c(OC)cc1NC(=S)NC(=O)c1ccco1	N-glyco inh 40
O=C(Nc1nnc(-c2ccccc2)s1)c1ccc(F)cc1	MITF act 84, esBAF inh 47
CCOc1nc(NCc2ccco2)nc(Nc2ccccc2F)n1	esBAF inh 67 (no result: Wnt act, Vif imaging)
